For eight molecules, growth results are on record in PubChem BioAssay (NCI).

This is part of a sample that, as a whole, favours compounds with a hit. Of some 83,000 tested, about 20% had one in any assay.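 How to read the values: 0–100, growth inhibition (40 = 60% inhibited); 0, no net growth; -100 to 0, cell death (-40 = 40% of starting cells died; -100 = all dead).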 Values without a mark were called inactive. The source made the active and inactive calls. The calls were made as follows: active = growth percent below 10; inactive = the rest.

Among the test systems are SR leukemia; RPMI-8226 leukemia; OVCAR-8 ovarian; OVCAR-5 ovarian; OVCAR-4 ovarian; SK-OV-3 ovarian; IGROV1 ovarian; OVCAR-3 ovarian; HS 578T breast; NCI/ADR-RES ovarian; T-47D breast; BT-549 breast; MDA-MB-435 melanoma; SW-620 colon; MCF7 breast; HCT-116 colon; HCC-2998 colon; KM12 colon.
Common to all, as to assay: NCI-60 one-dose screen, 48 h (100 = growth as untreated, 0 = no growth, -100 = all killed)
Holding throughout (settings): 10 µM unless noted

In the case of `CCCCCCC1(C)NCCO1` (centres undefined), the growth in the experiment with SR leukemia was 94.5%; with RPMI-8226 leukemia it was 101%; in the experiment on OVCAR-8 ovarian it was 96.6%; in the experiment with OVCAR-5 ovarian, 110%; in the experiment with OVCAR-4 ovarian, 96%; in the experiment with SK-OV-3 ovarian it was 100%. Also, the growth with IGROV1 ovarian is 79.8%; in the experiment with OVCAR-3 ovarian, 114%; with HS 578T breast, 126%; with NCI/ADR-RES ovarian, 108%; with T-47D breast, 108%; in the experiment with BT-549 breast, 103%. In addition, the growth was 109% in the experiment with MDA-MB-435 melanoma; 106% in the experiment with SW-620 colon; 99.7% in the experiment on MCF7 breast; 106% in the experiment with HCT-116 colon; 99.2% in the experiment with HCC-2998 colon; 106% with KM12 colon.

In the case of `COc1ccc2c(O)c(/C=C3\N=Nc4ccccc43)oc2c1C[C@@H]1CCNC[C@H]1F`, the growth in the experiment on SR leukemia was -38.5% (active); in the experiment with RPMI-8226 leukemia it was 91.9%; in the experiment with OVCAR-8 ovarian, 0.196% (active); in the experiment with OVCAR-5 ovarian it was 67.8%; in the experiment on OVCAR-4 ovarian it was 64.9%; with SK-OV-3 ovarian, 90.5%. In addition, the growth was 76.4% in the experiment on IGROV1 ovarian; 94% with OVCAR-3 ovarian; 60.3% with HS 578T breast; 72.1% with NCI/ADR-RES ovarian; 94.3% in the experiment on T-47D breast; 73.8% in the experiment with BT-549 breast. Moreover, the growth is 68.3% in the experiment on MDA-MB-435 melanoma; 6.01% (active) in the experiment on SW-620 colon; 18.3% in the experiment with MCF7 breast; -68.2% (active) with HCT-116 colon; 78% in the experiment on HCC-2998 colon; 10.9% with KM12 colon.

`Fc1ccc(-c2nn(-c3ccccc3)cc2-c2nc3ccccc3o2)cc1`: the growth in the experiment with SR leukemia was 43.6%; in the experiment on RPMI-8226 leukemia it was 48.2%; with OVCAR-8 ovarian it was 58.8%; in the experiment with OVCAR-5 ovarian, 122%; in the experiment with OVCAR-4 ovarian, 78.1%; in the experiment with SK-OV-3 ovarian, 120%. In addition, the growth with IGROV1 ovarian was 82.1%; with OVCAR-3 ovarian, 45.1%; in the experiment on HS 578T breast, 82%; with NCI/ADR-RES ovarian it was 46.9%; in the experiment on T-47D breast, 44.6%; in the experiment on BT-549 breast, 66.4%. The growth in the experiment on MDA-MB-435 melanoma was 27.8%; with SW-620 colon, 63.1%; in the experiment on MCF7 breast it was 50.9%; in the experiment with HCT-116 colon, 34.8%; with HCC-2998 colon, 101%; in the experiment with KM12 colon, 31.3%.

In the case of `O=S(=O)(Nc1cc(Br)c(O)c2ccccc12)c1ccc(F)cc1`, the growth in the experiment on SR leukemia is 11.6%; in the experiment on RPMI-8226 leukemia, 27.2%; in the experiment on OVCAR-8 ovarian, 3.09% (active); in the experiment on OVCAR-5 ovarian, 113%; in the experiment with OVCAR-4 ovarian, -97.5% (active); in the experiment on SK-OV-3 ovarian, 99.7%. Further, the growth is 81.4% in the experiment with IGROV1 ovarian; -0.424% (active) with OVCAR-3 ovarian; 98.3% in the experiment on HS 578T breast; 4.65% (active) with NCI/ADR-RES ovarian; 6.12% (active) in the experiment with T-47D breast; 100% in the experiment on BT-549 breast. Also, the growth was -90.4% (active) in the experiment with MDA-MB-435 melanoma; 104% with SW-620 colon; 49.1% in the experiment on MCF7 breast; 51% in the experiment on HCT-116 colon; 97.8% in the experiment with HCC-2998 colon; 86.4% in the experiment with KM12 colon.

For `CN(CCn1sc(=O)n(Cc2ccccc2)c1=O)Cc1ccc2c(Cl)cc(Cl)c(O)c2n1`, the growth with SR leukemia is 39.2%; in the experiment on RPMI-8226 leukemia it was 45%; in the experiment on OVCAR-8 ovarian it was 32.7%; in the experiment on OVCAR-5 ovarian, 61.4%; with OVCAR-4 ovarian, 59.3%; with SK-OV-3 ovarian it was 65.4%. The growth with IGROV1 ovarian was 37.3%; in the experiment with OVCAR-3 ovarian, 18.9%; in the experiment on HS 578T breast, 68.1%; in the experiment on NCI/ADR-RES ovarian, 6.83% (active); with T-47D breast, 44.9%; in the experiment with BT-549 breast, 70.5%. Further, the growth with MDA-MB-435 melanoma is 55.8%; in the experiment with SW-620 colon it was 22.7%; in the experiment on MCF7 breast, 29.9%; in the experiment on HCT-116 colon it was 19%; in the experiment on HCC-2998 colon it was 52.2%; with KM12 colon, 37.1%.

On to `CC[C@@H](C(=O)[C@@H](C)[C@@H](O)[C@H](C)[C@@H]1O[C@@H]([C@@H](CC)C(=O)NCCc2ccc(F)cc2)CC[C@@H]1C)C1O[C@]2(C=CC(=O)[C@]3(CC[C@@](C)([C@H]4CC[C@](O)(CC)[C@H](C)O4)O3)O2)[C@H](C)C[C@@H]1C` (some centres undefined), for which the growth was 41.9% in the experiment with SR leukemia; 7.59% (active) with RPMI-8226 leukemia; 32.2% in the experiment with OVCAR-8 ovarian; 67.7% with OVCAR-5 ovarian; -2.57% (active) in the experiment with OVCAR-4 ovarian; 44.7% in the experiment with SK-OV-3 ovarian. Moreover, the growth in the experiment on IGROV1 ovarian was 26.3%; in the experiment on OVCAR-3 ovarian, 10.5%; in the experiment with HS 578T breast it was 48.1%; in the experiment on NCI/ADR-RES ovarian it was 29.6%; with T-47D breast, 15%; in the experiment with BT-549 breast it was 54.1%. Further, the growth with MDA-MB-435 melanoma is 39.3%; in the experiment with SW-620 colon it was 40.4%; in the experiment with MCF7 breast, 18.4%; with HCT-116 colon, 16.9%; in the experiment on HCC-2998 colon, 63.8%; in the experiment on KM12 colon, 42.6%.

`CCc1ccc(C(=O)/C=C/C23c4ccccc4C(c4ccccc42)C2C(=O)NC(=O)C23)cc1` (centres undefined): the growth in the experiment with SR leukemia is 0.497% (active); in the experiment on RPMI-8226 leukemia it was -35.1% (active); in the experiment with OVCAR-8 ovarian, -20% (active); with OVCAR-5 ovarian, 15.7%; with OVCAR-4 ovarian it was 37.5%; in the experiment with SK-OV-3 ovarian, 38.6%. Moreover, the growth with IGROV1 ovarian was 0.604% (active); in the experiment with OVCAR-3 ovarian, -59.7% (active); in the experiment on HS 578T breast, 41%; in the experiment with NCI/ADR-RES ovarian, 4.03% (active); in the experiment with T-47D breast it was 21.9%; with BT-549 breast, -7.29% (active). Moreover, the growth with MDA-MB-435 melanoma is -46.6% (active); with SW-620 colon, 8.84% (active); in the experiment with MCF7 breast, 16.6%; with HCT-116 colon, -40% (active); in the experiment on HCC-2998 colon, 24.5%; in the experiment on KM12 colon, 11.2%.

For `C=C1C(=O)O[C@H]2[C@H]1CC/C(COC(=O)CSCCSCC(=O)OC/C1=C/CC[C@@]3(C)O[C@H]3[C@H]3OC(=O)C(=C)[C@@H]3CC1)=C\CC[C@@]1(C)O[C@@H]21`, the growth in the experiment with SR leukemia was -22.6% (active); in the experiment with RPMI-8226 leukemia, -29.7% (active); with OVCAR-8 ovarian, 4.46% (active); in the experiment on OVCAR-5 ovarian it was 21.8%; in the experiment on OVCAR-4 ovarian, 40.4%; in the experiment on SK-OV-3 ovarian, 89.3%. Besides, the growth in the experiment on IGROV1 ovarian was -9.6% (active); in the experiment with OVCAR-3 ovarian, -12.1% (active); in the experiment on HS 578T breast, 32.6%; with NCI/ADR-RES ovarian, 59.5%; in the experiment with T-47D breast, 29.5%; in the experiment with BT-549 breast, -16.3% (active). Also, the growth with MDA-MB-435 melanoma was 34.3%; in the experiment with SW-620 colon it was 2.85% (active); in the experiment on MCF7 breast, 18.1%; with HCT-116 colon, -31.6% (active); in the experiment with HCC-2998 colon, 25.8%; in the experiment on KM12 colon it was 51.1%.
